From PubChem BioAssay AID743101 (Vanderbilt Specialized Chemistry Center, 2013)
Unmarked numbers belong to inactive results.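 How the source made its calls: active means calcium signal above 60% of the peak acetylcholine response at the M5 receptor, called a positive modulator; inactive means the rest.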

What follows are molecules tested against Muscarinic acetylcholine receptor M4 (Homo sapiens) (UniProt P08173) (assay: off-target M4 muscarinic potentiation – cell-based, CHO-K1 hM4/Gqi5, Fluo-4 calcium flux, ACh EC20, counter-screen for M5 PAM project (AID 743101)). Conditions: Fluo-4, ACh EC20, at 30 µM (top of the series); % max ACh response: at the top concentration.
Sequence of Muscarinic acetylcholine receptor M4 (Homo sapiens) (P08173 whole entry, looked up): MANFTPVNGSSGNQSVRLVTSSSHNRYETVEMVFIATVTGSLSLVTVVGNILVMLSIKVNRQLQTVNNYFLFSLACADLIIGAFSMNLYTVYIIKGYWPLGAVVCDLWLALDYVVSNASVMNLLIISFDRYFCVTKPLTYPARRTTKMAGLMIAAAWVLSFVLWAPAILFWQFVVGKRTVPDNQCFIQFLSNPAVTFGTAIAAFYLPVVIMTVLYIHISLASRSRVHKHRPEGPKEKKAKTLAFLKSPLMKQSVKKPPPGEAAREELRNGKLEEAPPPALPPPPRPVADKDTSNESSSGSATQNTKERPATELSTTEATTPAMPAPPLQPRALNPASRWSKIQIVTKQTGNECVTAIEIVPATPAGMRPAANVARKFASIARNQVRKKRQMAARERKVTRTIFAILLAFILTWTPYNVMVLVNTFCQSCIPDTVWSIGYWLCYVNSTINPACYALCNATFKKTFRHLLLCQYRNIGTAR

Going from `CCN(Cc1ccccc1)C(=O)C1CCN(S(=O)(=O)c2ccc3[nH]ncc3c2)CC1` to `CCN(Cc1ccccc1)C(=O)C1CCN(S(=O)(=O)c2ccc3cn[nH]c3c2)CC1`, the “% max ACh response” value falls from 18.4 to 15.7.

Going from `CCN(Cc1ccccc1)C(=O)C1CCN(S(=O)(=O)c2ccc3c(c2)OCCO3)CC1` to `CCN(Cc1ccccc1Cl)C(=O)C1CCN(S(=O)(=O)c2ccc3[nH]ncc3c2)CC1`, the “% max ACh response” value rises from 13.2 to 16.6.

Compared with `CCN(Cc1ccccc1C(F)(F)F)C(=O)C1CCN(S(=O)(=O)c2ccc3cn[nH]c3c2)CC1`, `CCN(Cc1ccccc1C(F)(F)F)C(=O)C1CCN(S(=O)(=O)c2ccc3[nH]ncc3c2)CC1` is higher in “% max ACh response” value: 19.4 for the first, 29.7 for the second.

Going from `CCN(Cc1ccccc1C(F)(F)F)C(=O)C1(F)CCN(S(=O)(=O)c2ccc3[nH]ncc3c2)CC1` to `CCCN(Cc1ccccc1C(F)(F)F)C(=O)C1CCN(S(=O)(=O)c2ccc3[nH]ncc3c2)CC1`, the “% max ACh response” value rises from 29.4 to 44.8.

Compared with `CCN(C(=O)C1CCN(S(=O)(=O)c2ccc3[nH]ncc3c2)CC1)[C@H](C)c1ccccc1`, `CCN(C(=O)C1CCN(S(=O)(=O)c2ccc(OC)cc2)CC1)[C@H](C)c1ccccc1` is higher in “% max ACh response” value: 18.1 for the first, 20.8 for the second.

For `CCN(C(=O)C1CCN(S(=O)(=O)c2ccc(-n3cccn3)cc2)CC1)[C@H](C)c1ccccc1`, the “% max ACh response” value was 18.2.
